Laboratory results as given in PubChem BioAssay (Tox21).
Activity calls are given as the source filed them. Calls come from the whole dose curve; as a rule, active = well fitted inhibition curve with a large enough effect in the repeat runs (not every such curve was filed as active); inconclusive = weak or mixed curves; inactive = flat fitted curve, though single readings scatter.

The compounds below were run against Thyrotropin-releasing hormone receptor (Homo sapiens) (UniProt P34981) (assay: qHTS assay to identify small molecule antagonists of the thyrotropin-releasing hormone receptor (TRHR) signaling pathway (AID 1346877)). Conditions: TRHR-HEK293, TRH-induced calcium fluorescence, antagonist mode; series mostly up to 51.3 µM.
Source text: National Center for Advancing Translational Sciences [NCATS]
NIH Chemical Genomics Center [NCGC]
U.S. Environmental Protection Agency [EPA]
National Institutes of Environmental Health Sciences [NIEHS]
National Toxicology Program [NTP]
U.S. Food and Drug Administration [FDA]
Thyrotropin-releasing hormone (TRH) receptor (TRHR) is a G-protein-coupled receptor which binds the tripeptide thyrotropin releasing hormone. TRHR is found in the brain and, when bound by TRH, acts (through phospholipase C) to increase intracellular inositol trisphosphate. It plays a crucial role in the anterior pituitary where it controls the synthesis and secretion of thyroid stimulating hormone and prolactin. The TRHR-Hek293 assay is a cell-based assay, and it has the potential to screen G protein-coupled receptors. A compound/drug can either activate (agonist) or suppress (antagonist) GPCRs that can be monitored by levels of intracellular calcium. In this assay, the Tox21 10K compound library was screened to identify potential TRHR antagonists.
Tox21 Assay Protocol Summary:
The TRHR-Hek293 cells were dispensed at 1500cells/4uL/well in 1536-well black-clear bottom plates using a Multidrop dispenser. After the assay plates were incubated at a 37 C/5% CO2 incubator for 18 hours, 4 uL of Dye-Loading Solution was added to each well. The plates were incubated at 37 C for 2 hours. For agonist mode, 23 nL of compounds dissolved in DMSO, positive controls or DMSO only was transferred to the assay plate by a pin tool. The fluorescence intensity in the plates was measured using FDSS 7000EX kinetic plate reader for 3 min at 1 sec intervals. For antagonist mode, 23 nL of compounds dissolved in DMSO, positive controls or DMSO only was transferred to the assay plate by a pin tool. After 5 min incubation at room temperature, 1 uL of TRH was added on the top of the cell/compound mixtures to achieve a final agonist concentration of 1 nM. The fluorescence intensity in the plates was measured using FDSS 7000EX kinetic plate reader for 3 min at 1 sec intervals. Each test compound was measured at 15 concentrations and in triplicates.
% is set by controls: 0 for no effect and ±100 for the full control effect.

Sequence of Thyrotropin-releasing hormone receptor (Homo sapiens) (P34981 whole entry, looked up): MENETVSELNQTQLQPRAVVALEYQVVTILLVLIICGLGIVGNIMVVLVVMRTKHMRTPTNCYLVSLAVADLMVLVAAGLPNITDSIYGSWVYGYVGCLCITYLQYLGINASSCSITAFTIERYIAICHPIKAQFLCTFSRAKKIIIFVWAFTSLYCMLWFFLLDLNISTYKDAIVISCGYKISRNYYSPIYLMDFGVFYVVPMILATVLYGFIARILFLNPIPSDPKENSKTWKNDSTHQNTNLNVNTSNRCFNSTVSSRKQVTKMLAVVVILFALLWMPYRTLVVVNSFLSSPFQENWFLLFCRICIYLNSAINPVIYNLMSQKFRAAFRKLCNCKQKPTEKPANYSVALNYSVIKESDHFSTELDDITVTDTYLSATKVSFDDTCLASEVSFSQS

| Compound | outcome | activity, negative = inhibition |
| --- | --- | --- |
| CC(C)CC(O)CC(C)C | inactive | – |
| Cc1ccc2nc(N)[nH]c(=O)c2c1Sc1ccncc1 | inactive | – |
| CC(C)COC(=O)c1ccc(O)cc1 | inactive | – |
| O=C(CCS)OCC(COC(=O)CCS)(COC(=O)CCS)COC(=O)CCS | inactive | – |
| CCCCOC(=O)CCCCC(=O)OCCCC | inactive | – |
| COc1ccc(C(=O)NCc2ccc(OCCN(C)C)cc2)cc1OC | inactive | – |
| O=C(NC(Cc1cc(=O)[nH]c2ccccc12)C(=O)O)c1ccc(Cl)cc1 (stereo not given) | inactive | – |
| COc1ccc(-n2nc(C(F)F)cc2-c2ccc(S(C)=O)cc2)cc1 (stereo not given) | inactive | – |
| CCCCCCCC(=O)OCCCCCC | inactive | – |
| CC(=O)OCCC1CCCCC1 | inactive | – |
| O=C(c1ccccc1)C1CCC1 | inactive | – |
| O=C(O)CCS | inactive | – |
| NC(=O)c1ccccc1[N+](=O)[O-] | inactive | – |
| C1CCCCC1 | inactive | – |
| CCCCCCCC/C=C\CCCCCCCC(=O)OCCO | inactive | – |
| C=C(C)C(=O)OCCC(F)(F)C(F)(F)C(F)(F)C(F)(F)C(F)(F)C(F)(F)F | inactive | – |
| CC1CCC(C(C)CS)CC1S (stereo not given) | inactive | – |
| C[C@@H]1C[C@H]2[C@@H]3CCC4=CC(=O)C=C[C@]4(C)[C@@]3(F)[C@@H](O)C[C@]2(C)[C@@]1(O)C(=O)COP(=O)(O)O | inactive | – |
| CC1=CC[C@@H]2C[C@H]1C2(C)C | – | 3.09% [at 10.5 µM] (inactive) |
| CCCCCCCCCCCC(=O)OCC(O)CO (stereo not given) | inactive | – |

| Compound | outcome | activity, negative = inhibition |
| --- | --- | --- |
| O=C(O)c1cccc(C[C@@H]2COc3ccc(OCc4nc5cc(F)ccc5s4)cc3[C@@H]2O)c1 | inactive | – |
| CCCc1nc2c(C)cc(-c3nc4ccccc4n3C)cc2n1Cc1ccc(-c2ccccc2C(=O)O)cc1 | inactive | – |
| ClC1=C(Cl)C1(Cl)Cl | inactive | – |
| CN(C)CC/C=C1\c2ccccc2Sc2ccc(Cl)cc21 | inactive | – |
| CC[C@H]1OC(=O)[C@H](C)[C@@H](O[C@H]2C[C@@](C)(OC)[C@@H](O)[C@H](C)O2)[C@H](C)[C@@H](O[C@@H]2O[C@H](C)C[C@H](N(C)C)[C@H]2O)[C@](C)(O)C[C@@H](C)CN(C)[C@H](C)[C@@H](O)[C@]1(C)O | inactive | – |
| CC(C)(C)C(O)/C=C/c1ccc2c(c1)OCO2 (stereo not given) | inactive | – |
| N[C@@H](Cc1cc(I)c(O)c(I)c1)C(=O)O | inactive | – |
| CC(C)(C)C1(CCc2ccc(Cl)cc2)CO1 (stereo not given) | inactive | – |
| CCCCCCCC/C=C/C(=O)O | inactive | – |
| Nc1ccc(NC(=O)c2ccc(N)cc2)cc1 | inactive | – |
| Nc1ccc(N=Nc2ccc(N)cc2)cc1 | inactive | – |
| CCc1ccc(C)cc1 | inactive | – |
| Cc1ccccc1S(N)(=O)=O | inactive | – |
| CC(CCc1ccc(O)cc1)NCCc1ccc(O)c(O)c1 (stereo not given) | inactive | – |
| Cc1oc(=O)oc1COC(=O)[C@@H]1N2C(=O)[C@@H](NC(=O)[C@H](N)c3ccccc3)[C@H]2SC1(C)C | inactive | – |
| C/C(C=O)=C\c1ccccc1 | inactive | – |
| CC1CCc2nccnc21 (stereo not given) | inactive | – |
| COC(=O)C1=C(C)NC(C)=C(C(=O)OC(C)(C)CN(C)CCC(c2ccccc2)c2ccccc2)C1c1cccc([N+](=O)[O-])c1 (stereo not given) | inactive | – |
| CCN(CC)CCOc1ccccc1C(=O)CCc1ccccc1 | inactive | – |
| CCSC(=O)N(CC)CC | inactive | – |
